This note sets out measurements from PubChem BioAssay.

Calls of active or inactive are those of the source.

A short description of assay [1]: compounds binding Alexa647 anti-His antibody – biochemical, small-molecule microarray, 635 nm fluorescence, artefact control for SMM control protein annotation, primary screen (AID 1128).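 Note: score merges feature fluorescence with signal-to-noise for each printed compound spot.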 As to conditions: higher = more signal.
Assay [2] relates to Human papillomavirus type 1a E7 protein (residues 1-88). The assay can be described thus: HPV1a E7 small-molecule binders, primary screen, biochemical, small-molecule microarray, residues 1-88, 635 nm (AID 1129). As to conditions: small-molecule microarray binding, fluorescence 635 nm; higher = more signal.
For assay [3], the target named is Focal adhesion kinase 1 (Homo sapiens) (UniProt Q05397). The experiment in a line: PTK2 protein binding on printed compound slides – biochemical, small-molecule microarray, 635/667 nm fluorescence, BSA, DTT, primary screen (AID 1130).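 Note: composite of spot emission at 667 nm and signal to noise over triplicate slides.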 The conditions noted are these: 635 nm fluorescence, higher = more signal.
The test system of assay [4] is Fibrinogen (Alexa647-labelled). The assay can be described thus: Alexa647-fibrinogen binding to printed small molecules – biochemical, small-molecule microarray, 635/667 nm fluorescence, artefact control for SMM control-protein annotation, profiling panel (AID 1131).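 Note: z-score merges 667 nm fluorescence with per-spot signal-to-noise over triplicate slides.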 The conditions noted are these: fibrinogen-A647 binding fluorescence, higher = more signal.
Assay [5] has as its target Follistatin (Homo sapiens) (UniProt P19883). The experiment in a line: FST protein binding to printed compounds – biochemical, small-molecule microarray, 635/667 nm fluorescence, primary screen (AID 1132). As to conditions: 635 nm fluorescence, higher = more signal.
For assay [6], the target named is Fibroblast growth factor 2 (Homo sapiens) (UniProt P09038). The assay can be described thus: basic fibroblast growth factor binding to printed compounds – biochemical, small-molecule microarray, 635/667 nm fluorescence, primary screen (AID 1133). As to conditions: FGF2, fluorescence 635/667, higher = more signal.
Assay [7] in a line: JC-1 mitochondrial potential readout, lung cancer cells – cell-based, A549, JC-1 fluorescence, basal, 24 h, 100 nL, profiling panel (AID 1138).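 Note: A549 lung adenocarcinoma cells under basal conditions with no added stimulus; test concentration not given here.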 The conditions noted are these: higher = more signal.
Another assay relates to Lefty1. The assay can be described thus: Lefty1 protein binding to printed compounds – biochemical, small-molecule microarray, 635/667 nm fluorescence, primary screen (AID 1139). As to conditions: fluorescence 635/667, higher = more signal.
In assay [8] the test system is wheat germ agglutinin (Triticum aestivum), Alexa647-labelled. The assay can be described thus: Alexa647-WGA lectin binding to printed small molecules – biochemical, small-molecule microarray, 635/667 nm fluorescence, artefact control for SMM control-protein annotation, profiling panel (AID 1140).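 Note: score merges 667 nm feature emission with signal to noise over triplicate slides.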 The conditions noted are these: WGA-A647 binding, 635 nm fluorescence, higher = more signal.

Assay [9] deals with Luciferin 4-monooxygenase (Photinus pyralis) (UniProt P08659). The experiment in a line: inhibition of purified Photinus pyralis luciferase – biochemical, luminescence, purified enzyme, 2006 set, primary screen (AID 1141).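 Note: cell-free assay with purified firefly luciferase at 100 ng per well in PBS; test concentration not given here.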 The conditions noted are these: purified firefly luciferase, SteadyGlo luminescence, 30 min; higher = more signal, called active from +8 up or from −8 down.
Chain of Luciferin 4-monooxygenase (Photinus pyralis) (P08659 whole entry, looked up): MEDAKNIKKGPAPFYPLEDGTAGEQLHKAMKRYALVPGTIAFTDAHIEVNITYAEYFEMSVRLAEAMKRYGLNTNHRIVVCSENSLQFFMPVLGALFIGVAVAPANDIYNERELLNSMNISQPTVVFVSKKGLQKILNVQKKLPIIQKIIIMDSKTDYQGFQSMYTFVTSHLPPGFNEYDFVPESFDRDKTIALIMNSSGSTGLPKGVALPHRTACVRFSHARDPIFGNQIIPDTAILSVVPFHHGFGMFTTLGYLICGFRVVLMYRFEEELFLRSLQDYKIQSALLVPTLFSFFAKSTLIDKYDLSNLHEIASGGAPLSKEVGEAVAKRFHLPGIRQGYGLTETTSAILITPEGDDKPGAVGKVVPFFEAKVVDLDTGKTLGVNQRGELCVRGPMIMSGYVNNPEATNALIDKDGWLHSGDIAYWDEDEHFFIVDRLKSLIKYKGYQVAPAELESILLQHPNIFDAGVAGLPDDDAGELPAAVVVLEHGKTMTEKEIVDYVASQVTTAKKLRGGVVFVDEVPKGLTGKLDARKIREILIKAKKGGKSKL

Chain of Fibroblast growth factor 2 (Homo sapiens) (P09038 whole entry, looked up): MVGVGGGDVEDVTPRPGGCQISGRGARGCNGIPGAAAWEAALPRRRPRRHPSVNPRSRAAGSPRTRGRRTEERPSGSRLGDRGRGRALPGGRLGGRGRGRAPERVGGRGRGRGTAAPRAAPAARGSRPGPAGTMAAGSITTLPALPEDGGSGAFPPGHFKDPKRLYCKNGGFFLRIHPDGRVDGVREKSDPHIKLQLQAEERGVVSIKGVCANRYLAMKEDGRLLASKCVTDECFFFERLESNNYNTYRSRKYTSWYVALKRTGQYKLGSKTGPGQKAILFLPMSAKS
Chain of Follistatin (Homo sapiens) (P19883 whole entry, looked up): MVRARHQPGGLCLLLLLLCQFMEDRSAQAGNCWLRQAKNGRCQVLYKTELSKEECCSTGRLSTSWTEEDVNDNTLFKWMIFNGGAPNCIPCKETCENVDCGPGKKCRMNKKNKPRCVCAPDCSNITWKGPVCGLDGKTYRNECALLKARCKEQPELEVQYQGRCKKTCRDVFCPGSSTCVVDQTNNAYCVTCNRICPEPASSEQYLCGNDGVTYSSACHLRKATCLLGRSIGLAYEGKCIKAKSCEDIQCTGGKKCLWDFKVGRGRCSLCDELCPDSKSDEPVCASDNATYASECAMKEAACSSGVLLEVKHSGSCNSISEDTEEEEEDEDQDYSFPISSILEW
Chain of Focal adhesion kinase 1 (Homo sapiens) (Q05397 whole entry, looked up): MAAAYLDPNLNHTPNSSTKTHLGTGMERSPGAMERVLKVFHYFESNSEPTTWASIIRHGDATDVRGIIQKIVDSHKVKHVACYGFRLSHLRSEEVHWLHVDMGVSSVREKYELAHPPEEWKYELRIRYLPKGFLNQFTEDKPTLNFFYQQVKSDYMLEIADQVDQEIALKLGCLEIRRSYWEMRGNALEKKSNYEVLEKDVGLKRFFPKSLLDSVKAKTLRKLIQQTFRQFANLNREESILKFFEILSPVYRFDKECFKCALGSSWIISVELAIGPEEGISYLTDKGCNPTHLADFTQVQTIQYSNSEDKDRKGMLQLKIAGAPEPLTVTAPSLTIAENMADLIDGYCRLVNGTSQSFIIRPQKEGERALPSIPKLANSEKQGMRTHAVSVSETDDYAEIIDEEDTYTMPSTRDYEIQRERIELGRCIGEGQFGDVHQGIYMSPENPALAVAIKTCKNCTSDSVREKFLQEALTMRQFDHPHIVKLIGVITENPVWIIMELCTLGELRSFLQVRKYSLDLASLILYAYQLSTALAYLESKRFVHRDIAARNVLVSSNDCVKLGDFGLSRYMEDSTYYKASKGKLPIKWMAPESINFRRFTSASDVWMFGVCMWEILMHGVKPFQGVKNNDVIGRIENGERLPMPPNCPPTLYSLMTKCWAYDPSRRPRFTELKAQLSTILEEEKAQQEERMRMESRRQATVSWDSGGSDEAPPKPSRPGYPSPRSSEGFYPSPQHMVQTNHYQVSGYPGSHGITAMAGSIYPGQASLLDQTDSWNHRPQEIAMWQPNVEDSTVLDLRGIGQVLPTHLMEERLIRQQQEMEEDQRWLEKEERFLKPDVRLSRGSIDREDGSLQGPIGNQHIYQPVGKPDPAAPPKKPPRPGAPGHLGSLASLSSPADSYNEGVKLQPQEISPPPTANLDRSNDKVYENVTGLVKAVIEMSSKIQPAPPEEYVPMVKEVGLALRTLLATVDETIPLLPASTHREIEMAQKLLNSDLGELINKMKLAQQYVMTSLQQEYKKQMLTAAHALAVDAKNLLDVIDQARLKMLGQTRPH

For the compound `COc1ccc(CC[C@H](O)c2cccc(OCC(=O)OC(C)(C)C)c2)cc1`, the composite z-score was found to be 0.697 in assay [1]; 1.01 in assay [2]; 0.464 in [3]; 1.04 in assay [4]; 1.02 in assay [5]; 0.625 in [6]. Moreover, the composite z-score with Lefty1 was 1.01; in assay [8] it was 0.906. In addition, the z-score in [7] was 0.383; in [9], 0.275 (inactive).
For `CC(C)(C)N1CC=CC23O[C@@H]4/C=C\CCCOC(=O)C4[C@H]2C(=O)N(CCCCCCO)[C@@H]3C1=O` (stereo not given in full), the composite z-score in assay [1] was 3.08; in assay [2] it was -0.444; in assay [3], -0.639; in assay [4] it was -1.01; in assay [5], -0.93; in assay [6], -0.502. Besides, the composite z-score in the assay on Lefty1 is -1.11; in assay [8], 0.0119. Besides, the z-score in [7] is 1.2; in [9] it was -0.854 (inactive).
As to `CCCCC=C[C@@H](NC(=O)c1ccc(C(F)(F)F)cc1)c1ccccc1`, the composite z-score in [1] is 0.3; in assay [2] it was -0.839; in assay [3], 0.185; in assay [4], -2.63; in assay [5], -0.21; in assay [6], -0.908. Moreover, the composite z-score in the assay with Lefty1 is -0.671; in [8] it was 0.052. For the same compound, the values for the z-score in [7] and in assay [9] were 0.798 and 1.02 (inactive), respectively.
`CCOC(=O)C[C@H]1[C@H](OC(=O)c2ccc(-c3ccccc3)cc2)[C@@H](NC(=O)c2ccc3ccccc3c2)c2cc(OCCCO)ccc2N1C(=O)c1ccccc1`: the composite z-score in [1] was 0.137; in [2], 1.05; in assay [3], 0.19; in assay [4], 0.118; in assay [5], 0.0533; in [6] it was 0.831. Further, the results for the composite z-score (with Lefty1; in assay [8]) were 0.669 and 0.3, respectively. Moreover, the z-score was 0.257 in assay [7] and 0.61 (inactive) in assay [9].
As to `COCCOC(=O)N1C(=O)[C@@]2(c3ccccc31)[C@H](c1ccc(OCCO)cc1)N1[C@H](c3ccccc3)[C@H](c3ccccc3)OC(=O)[C@H]1[C@@H]2C(=O)N1CCN(c2ncccn2)CC1`, the composite z-score in assay [1] is 0.46; in [2] it was 1.2; in assay [3], 0.929; in [4], 0.869; in [5], 1.43; in [6], 1.69. Besides, the composite z-score is 1.37 in the assay with Lefty1 and 1.04 in assay [8]. The z-score in assay [7] was -1.03; in assay [9] it was -0.135 (inactive).
As to `COC(=O)c1c(CC[C@@H](CO)NC(=O)N[C@@H](Cc2ccccc2)Cn2cc(-c3cncn3C)nn2)oc(C(C)=O)c1C(=O)OC`, the composite z-score in assay [1] was 0.579; in assay [2], 0.873; in assay [3], -0.179; in assay [4], 0.107; in assay [5], 1.01; in assay [6] it was -0.0088. Besides, the composite z-score was 0.847 in the assay with Lefty1 and 0.391 in [8]. Moreover, the z-score in assay [7] is -0.691; in [9], 0.879 (inactive).
With `C=CCNC(=O)[C@H]1[C@@H]2C(=O)O[C@@H](c3ccccc3)[C@@H](c3ccccc3)N2[C@@H](c2ccc(O)cc2)[C@]12C(=O)Nc1ccc(C#CC3=CCCCC3)cc12`, the composite z-score in [1] was determined as 1.3; in assay [2], 1.02; in assay [3] it was 0.0897; in [4] it was 0.531; in [5], 0.886; in assay [6], 0.355. Moreover, the composite z-score worked out at 0.916 with Lefty1 and 0.622 in [8]. Further, the z-score in [7] is 0.88; in assay [9] it was 0.0736 (inactive).
As to `CC[C@H](C)C(=O)O[C@H]1CC[C@]2(C)C3=C(CCC2C1(C)C)[C@]1(C)CC[C@H]([C@H](C)CCCC(C)C)[C@@]1(C)CC3` (stereo not given in full), the composite z-score in assay [1] worked out at 0.226; in [2], 0.666; in [3], 0.122; in assay [4] it was 0.367; in assay [5] it was 0.538; in assay [6] it was 0.35. Also, the composite z-score in the assay on Lefty1 came out at 0.721; in assay [8], 0.0438. For the same compound, the figures for the z-score in [7] and in [9] were 1.15 and -1.4 (inactive), respectively.
`COCCOC(=O)N1C(=O)[C@@]2(c3cc(C#CCCO)ccc31)[C@H](c1ccccc1OCCO)N1[C@H](c3ccccc3)[C@H](c3ccccc3)OC(=O)[C@H]1[C@@H]2C(=O)N1CCc2cc(OC)c(OC)cc2C1`: the composite z-score in assay [1] stood at 1.86; in assay [2] it was 1.22; in assay [3], 0.405; in assay [4], 0.869; in [5] it was 1.14; in [6], 1.25. Further, the composite z-score was found to be 0.786 in the assay on Lefty1 and 0.546 in assay [8]. For the same compound, the z-score in assay [7] is -0.0868; in assay [9], -1.26 (inactive).
As to `NCCCC[C@@H]1NC(=O)[C@H]2C[C@@H](C(=O)NCc3ccc(F)cc3)[C@@H](c3ccc(O)cc3)N2C1=O`, the composite z-score is 2.05 in [1]; 0.969 in [2]; -0.145 in assay [3]; 0.165 in assay [4]; 1.32 in [5]; 1.32 in assay [6]. The composite z-score is 0.296 in the assay on Lefty1 and 1.2 in assay [8]. Also, the z-score in assay [7] is -0.724; in [9] it was 0.242 (inactive).
On to `CCC[C@@H]1[C@@H](Sc2ccccc2)[C@@H](C(=O)O)[C@H](c2ccc(C)cc2)N1S(=O)(=O)c1ccc(C)cc1`, for which the composite z-score in assay [1] was 0.832; in [2] it was 1.25; in assay [3], 0.725; in [4] it was 1.05; in assay [5] it was 0.769; in [6], 0.0754. In addition, the composite z-score in the assay with Lefty1 amounted to 0.717; in [8], 0.774. Further, the z-score in assay [7] was -0.61; in [9], 1.46 (inactive).
For the compound `COC(=O)[C@@]1(Cc2ccc(F)cc2)[C@H]2c3cc(C(=O)N(C)C)n(CCN4CCOCC4)c3C[C@H]2CN1C(=O)c1ccccc1`, the composite z-score in assay [1] is 1.65; in assay [2], 1.19; in assay [3], 1.14; in assay [4] it was 0.32; in assay [5], -0.0389; in assay [6] it was -0.708. In addition, the composite z-score in the assay with Lefty1 is -0.0199; in assay [8] it was 0.331. Also, the z-score is 0.147 in assay [7] and 2.64 (inactive) in assay [9].
In the case of `COCCCNC(=O)[C@@]1(Sc2ccc(C)cc2)CC(=O)N(C2CCCCC2)[C@@H]1c1ccc(CO)cc1I`, the composite z-score in assay [1] was 1.74; in [2], 1.18; in assay [3], 0.737; in assay [4], 0.922; in assay [5] it was 1.09; in assay [6], 0.659. The composite z-score came out at 0.136 in the assay with Lefty1 and 0.814 in assay [8]. Besides, the z-score in [7] is 0.816; in [9], 0.235 (inactive).
For `COCCOC(=O)N1C(=O)[C@@]2(c3cc(C#Cc4ccc(OC)cc4)ccc31)[C@H](c1ccc(OCCO)cc1)N1[C@H](c3ccccc3)[C@H](c3ccccc3)OC(=O)[C@H]1[C@@H]2C(=O)N1CCCCCCC1`, the composite z-score in assay [1] was -0.252; in assay [2], 1.2; in assay [3], 1.4; in [4], 0.636; in assay [5], 1.36; in [6], 1.24. Also, the composite z-score in the assay on Lefty1 came out at 1.36; in assay [8], 1.01. Further, the z-score in assay [7] is -0.625; in assay [9], -2.14 (inactive).
